Source: paper PMC5540273 (PLoS ONE, 2017)

Assays:
Conditions in all cases: concentration: 1 μM, replicates: in singlicate; n = 1
MEK5 = test system: T1, MEK5
T1 construct: gene MAP2K5

MEK6 = test system: T2, MEK6
T2 construct: gene MAP2K6

MELK = test system: MELK
MERTK = test system: MERTK
MET = test system: MET
MINK = test system: T3, MINK
T3 construct: gene MINK1

MKK7 = test system: MKK7
MKNK1 = test system: MKNK1
MKNK2 = test system: MKNK2
MLCK = test system: T4, MLCK
T4 construct: gene MYLK3
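Note: KINOMEscan kinase panel screen.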

SMILES: CN(c1ccc(NC(=O)Nc2cc(C(F)(F)F)ccc2F)cc1)c1ccnc(Nc2ccc(S(N)(=O)=O)cc2)n1 [GW809893]
- %Inh (MEK5): 98.8%
- %Inh (MEK6): 100%
- %Inh (MELK): 12%
- %Inh (MERTK): 98.2%
- %Inh (MET): 88%
- %Inh (MINK): 76%
- %Inh (MKK7): 2%
- %Inh (MKNK1): 50%
- %Inh (MKNK2): 98.9%
- %Inh (MLCK): 28%

SMILES: Cc1ccc(S(=O)(=O)Nc2ccc(Nc3nccc(Nc4cccc5[nH]ncc45)n3)cc2)cc1 [GSK581271]
- %Inh (MEK5): 69%
- %Inh (MEK6): 0%
- %Inh (MELK): 0%
- %Inh (MERTK): 9%
- %Inh (MET): 0%
- %Inh (MINK): 0%
- %Inh (MKK7): 0%
- %Inh (MKNK1): 0%
- %Inh (MKNK2): 1%
- %Inh (MLCK): 0%

SMILES: O=C(Nc1cccc(-c2nn3ccccc3c2-c2ccnc(Nc3cccc(F)c3)n2)c1)c1c(F)ccc(F)c1Cl [GSK357952]
- %Inh (MEK5): 88%
- %Inh (MEK6): 0%
- %Inh (MELK): 0%
- %Inh (MERTK): 51%
- %Inh (MET): 0%
- %Inh (MINK): 0%
- %Inh (MKK7): 0%
- %Inh (MKNK1): 0%
- %Inh (MKNK2): 29%
- %Inh (MLCK): 0%

SMILES: Fc1ccc(-c2ncn(C3CCNCC3)c2-c2ccnc(Oc3ccc(-c4ccccc4)cc3)n2)cc1 [SB-245391]
- %Inh (MEK5): 17%
- %Inh (MEK6): 29%
- %Inh (MELK): 27%
- %Inh (MERTK): 0%
- %Inh (MET): 50%
- %Inh (MINK): 30%
- %Inh (MKK7): 11%
- %Inh (MKNK1): 0%
- %Inh (MKNK2): 10%
- %Inh (MLCK): 0%

SMILES: CCn1c(-c2nonc2N)nc2c(C#CC(C)(C)O)nc(OC[C@H](N)c3ccccc3)cc21 [GSK943949]
- %Inh (MEK5): 0%
- %Inh (MEK6): 0%
- %Inh (MELK): 63%
- %Inh (MERTK): 21%
- %Inh (MET): 0%
- %Inh (MINK): 5%
- %Inh (MKK7): 0%
- %Inh (MKNK1): 5%
- %Inh (MKNK2): 0%
- %Inh (MLCK): 34%

SMILES: CC(=O)N1CCN(c2ccc(Nc3nccc(-c4sc(C(C)C)nc4-c4cccc(NS(=O)(=O)c5cccc(Cl)c5)c4)n3)cn2)CC1 [GSK1660437]
- %Inh (MEK5): 99.8%
- %Inh (MEK6): 0%
- %Inh (MELK): 57%
- %Inh (MERTK): 44%
- %Inh (MET): 0%
- %Inh (MINK): 18%
- %Inh (MKK7): 0%
- %Inh (MKNK1): 7%
- %Inh (MKNK2): 51%
- %Inh (MLCK): 0%

SMILES: CNC(=O)c1ccccc1Nc1nc(Nc2ccc(N3CCOCC3)cc2)ncc1Cl.Cl [GSK1576028]
- %Inh (MEK5): 97.6%
- %Inh (MEK6): 79%
- %Inh (MELK): 99.8%
- %Inh (MERTK): 100%
- %Inh (MET): 95%
- %Inh (MINK): 72%
- %Inh (MKK7): 0%
- %Inh (MKNK1): 14%
- %Inh (MKNK2): 82%
- %Inh (MLCK): 96.1%

SMILES: CC(C)(C)c1ccc2nccc(Nc3cccc(O)c3)c2c1 [GW856795]
- %Inh (MEK5): 52%
- %Inh (MEK6): 0%
- %Inh (MELK): 1%
- %Inh (MERTK): 0%
- %Inh (MET): 0%
- %Inh (MINK): 0%
- %Inh (MKK7): 31%
- %Inh (MKNK1): 47%
- %Inh (MKNK2): 23%
- %Inh (MLCK): 0%

SMILES: CC(=O)Nc1nc2cnc(Nc3cc(NC(=O)c4cccc(C5(C#N)CC5)c4Cl)ccc3C)nc2s1
- %Inh (MEK5): 12%
- %Inh (MEK6): 25%
- %Inh (MELK): 0%
- %Inh (MERTK): 17%
- %Inh (MET): 8%
- %Inh (MINK): 0%
- %Inh (MKK7): 10%
- %Inh (MKNK1): 16%
- %Inh (MKNK2): 0%
- %Inh (MLCK): 0%

SMILES: CCCCc1nn2ncccc2c1-c1ccnc(Nc2ccc(N3CCN(C)CC3)cc2)n1 [GW684941]
- %Inh (MEK5): 98.9%
- %Inh (MEK6): 0%
- %Inh (MELK): 0%
- %Inh (MERTK): 56%
- %Inh (MET): 8%
- %Inh (MINK): 43%
- %Inh (MKK7): 0%
- %Inh (MKNK1): 9%
- %Inh (MKNK2): 64%
- %Inh (MLCK): 0%
